# Assay results taken from PubChem BioAssay (EPA / NIEHS).
# Where “and” joins values, the source holds several entries; their conditions need not be identical. Equal entries are not always repeated. Results filed as inconclusive are left out. Some compounds were tested as several samples or in several runs, with calls that do not always agree. Calls of active or inactive are those of the source. How the source made its calls, unless noted: active means hit-call score of the fitted dose curve at least 0.9, where 1 is the maximum; inactive means score below 0.9.
# What was measured:
# [1] = CCTE_Mundy_HCI_Cortical_NOG_NeuronCount: CCTE's Neurite Outgrowth Assay in rat cortical cells for Neuron Count, Mundy Lab (AID 2284236; active means hit-call score of the fitted dose curve at least 0.9, where 1 is the maximum;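 further: neurons counted by imaging betaIII-tubulin and Hoechst stained cortical cells; cells exposed to compound for about 48 hours before fixation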)
# Method in brief: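 Read-out: neuron number by high-content imaging of betaIII-tubulin (Alexa Fluor-488) and Hoechst-labelled rat primary cortical cells.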
# [2] = CCTE_Mundy_HCI_Cortical_NOG_BPCount: CCTE's Neurite Outgrowth Assay in rat cortical cells for Branch Point Count, Mundy Lab (AID 2284237);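 on AC50: branch points counted about two days after chemical exposure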
# Method in brief: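 Measured 50.33 h after dosing, this morphology endpoint uses rat primary cortical cultures labelled for betaIII-tubulin. Branch points are quantified by high-content imaging, with DMSO as negative control and baseline.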
# [3] = CCTE_Mundy_HCI_hNP1_Casp3_7: CCTE's Caspase-Glo 3/7 Assay in human neuroprogenitor cells for Apoptosis, Mundy Lab (AID 2284240)
# Method in brief: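 Apoptosis is scored by activated caspase-3/7 luminescence in WA09-derived neural progenitor cells, measured 26.5 h after chemical dosing. Values represent gain of signal relative to DMSO vehicle.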
# [4] = CCTE_Mundy_HCI_Cortical_Synap_Neur_Matur_NeuronCount: CCTE's Synaptogenesis and Neurite Maturation Assay in rat cortical cells for Neuron Count, Mundy Lab (AID 2284242; active means hit-call score of the fitted dose curve at least 0.9, where 1 is the maximum;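 on AC50: hits reduce neuron count versus DMSO baseline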)
# Method in brief: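 Rat primary cortical cells, AraC added at DIV 5, dosed with media change from DIV 7 to DIV 12. Fixed, Hoechst-stained and immunolabelled for MAP2 and synaptophysin; neuron number counted by high-content imaging, loss fitted versus DMSO.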
# [5] = IUF_NPC2c_oligodendrocyte_migration_120hr: Leibniz Research Institute for Environmental Medicine (IUF) 120-hour Neural Progenitor Cell Migration Assay for Oligodendrocyte Migration (NPC2c) (AID 2284297);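 further: O4-positive oligodendrocyte migration distance divided by radial glia migration distance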
# Method in brief: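 Exposure runs 5 days from differentiation onset at 37C, seven concentrations plus solvent control, DMSO at most 0.1%, applied to primary hNPC spheres on laminin. After fixation, O4 immunostaining gives oligodendrocyte distance from the sphere core, relative to radial glia migration.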
# [6] = IUF_NPC2a_radial_glia_migration_120hr: Leibniz Research Institute for Environmental Medicine (IUF) 120-hour Neural Progenitor Cell Migration Assay for Radial Glia Migration (NPC2a) (AID 2284298)
# Method in brief: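 Migration distance in um, sphere core edge to migration-area edge, derived by nuclei-density algorithm from Hoechst images after 120 h compound exposure. Primary hNPC spheres differentiated on poly-D-lysine/laminin in N2 medium, 37C; medium half-replaced day 3.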
# [7] = CCTE_Mundy_HCI_hNP1_CellTiter: CCTE's Cell Titer-Glo 2 Assay in human neuroprogenitor cells for Viability, Mundy Lab (AID 2284241; active means hit-call score of the fitted dose curve at least 0.9, where 1 is the maximum;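 on AC50: a hit is a drop in ATP luminescence versus DMSO meaning reduced viability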)
# Method in brief: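 Human neural progenitor cells (hNP1, WA09-derived) were plated on poly-L-ornithine/laminin and grown 40 to 44 hours at 37 °C, 5% CO2 before chemical addition. Twenty-four hours later, ATP was measured by CellTiter-Glo luminescence; loss of signal versus DMSO indicates reduced viability.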
# [8] = read-out: Collagen I, COL1A1 (gene 1277); assay: BSK_MyoF_CollagenI: BioMAP Diversity Plus: MyoF Assay for Collagen I Biomarker Activity (AID 2284238); conditions: primary human lung fibroblasts
# Method in brief: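 Collagen I levels measured by ELISA on human lung fibroblast cultures 24 h post-dosing, with curve fitting in the positive direction relative to DMSO; SRB staining of parallel wells marked cytotoxicity.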
# [9] = read-out: Collagen III, COL3A1 (gene 1281); assay: BSK_MyoF_CollagenIII: BioMAP Diversity Plus: MyoF Assay for Collagen III Biomarker Activity (AID 2284239); conditions: primary human lung fibroblasts
# Method in brief: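 Collagen III biomarker quantified by ELISA in human lung fibroblast cultures 24 h after dosing. Activity fitted in the positive direction against DMSO as baseline.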
# [10] = read-out: Interleukin 17F (IL17F), IL17F (gene 112744); assay: BSK_BT_xIL17F: BioMAP Diversity Plus: BT Assay for Interleukin 17F (IL17F) Biomarker Activity (AID 2284243); conditions: primary human B cells with PBMC
# Method in brief: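 Human B cells co-cultured with PBMC; secreted IL-17F quantified by LumineX xMAP 24 hours after chemical dosing. Activity fitted in the positive direction against DMSO negative control as baseline.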
# [11] = read-out: Actin alpha 1 (ACTA1), ACTA1 (gene 58); assay: BSK_MyoF_ACTA1: BioMAP Diversity Plus: MyoF Assay for Actin alpha 1 (ACTA1) Biomarker Activity (AID 2284244); conditions: primary human lung fibroblasts
# Method in brief: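 Human lung fibroblast (MyoF system) cultures dosed with test chemical; alpha-SMA measured by ELISA 24 h after dosing, normalized to DMSO control. Cytotoxicity tracked in parallel cultures by SRB total-protein staining.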
# [12] = read-out: Interleukin 2 (IL2), IL2 (gene 3558); assay: BSK_BT_xIL2: BioMAP Diversity Plus: BT Assay for Interleukin 2 (IL2) Biomarker Activity (AID 2284245); conditions: primary human B cells with PBMC
# Method in brief: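 Human B cell plus PBMC co-culture, 24 h after chemical dosing; secreted IL-2 quantified by Luminex xMAP multiplex, fitted for signal gain against DMSO baseline.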
# [13] = read-out: Basic fibroblast growth factor (bFGF), FGF2 (gene 2247); assay: BSK_MyoF_bFGF: BioMAP Diversity Plus: MyoF Assay for Basic fibroblast growth factor (bFGF) Biomarker Activity (AID 2284246); conditions: primary human lung fibroblasts
# Method in brief: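 Human lung fibroblast cultures were dosed and measured 24 h later in 96-well format. bFGF biomarker levels quantified by ELISA, with activity fitted in the positive direction against DMSO.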
# [14] = read-out: Collagen IV, COL4A1 (gene 1282); assay: BSK_MyoF_CollagenIV: BioMAP Diversity Plus: MyoF Assay for Collagen IV Biomarker Activity (AID 2284247); conditions: primary human lung fibroblasts
# Method in brief: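 Primary human lung fibroblasts (MyoF system) dosed 24 h; Collagen IV measured by ELISA. Activity fitted in positive direction against DMSO; cytotoxicity tracked by SRB total-protein staining in parallel cultures.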
# [15] = read-out: Plasminogen activator inhibitor-1 (PAI1), SERPINE1 (gene 5054); assay: BSK_MyoF_PAI1: BioMAP Diversity Plus: MyoF Assay for Plasminogen activator inhibitor-1 (PAI1) Biomarker Activity (AID 2284256); conditions: primary human lung fibroblasts;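 further: PAI-1 protein level measured by ELISA in fibroblast cultures; PAI-1 read 24 h after compound addition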
# Method in brief: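 Human lung fibroblasts (MyoF system) were exposed to test chemicals for 24 h, then PAI-1 was quantified by ELISA. Activity was fitted in the positive (signal-gain) direction relative to DMSO vehicle as baseline.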
# [16] = read-out: Interleukin-8 (IL8), CXCL8 (gene 3576); assay: BSK_MyoF_IL8: BioMAP Diversity Plus: MyoF Assay for Interleukin-8 (IL8) Biomarker Activity (AID 2284261); conditions: primary human lung fibroblasts
# Method in brief: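 IL-8 quantified by ELISA after 24 h compound exposure of primary human lung fibroblasts. SRB staining of parallel cultures flagged cytotoxicity; DMSO served as baseline.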
# [17] = read-out: Decorin, DCN (gene 1634); assay: BSK_MyoF_Decorin: BioMAP Diversity Plus: MyoF Assay for Decorin Biomarker Activity (AID 2284265); conditions: primary human lung fibroblasts
# Method in brief: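 Decorin protein was quantified by ELISA 24 h after chemical addition to primary human lung fibroblasts and analysed as increase over DMSO. Cytotoxicity was tracked in parallel cultures by SRB total-protein staining read at 560 nm.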
# [18] = BSK_MyoF_SRB: Viability Assessment in the BioMAP Diversity Plus: MyoF Assay (AID 2284267); conditions: primary human lung fibroblasts;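 further: total protein by SRB absorbance in parallel cultures as cytotoxicity measure; cells assessed 24 h after compound addition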
# Method in brief: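 Human lung fibroblasts, 24 h after chemical dosing; total protein measured by 0.1% sulforhodamine B staining after 10% TCA fixation, read at 560 nm, fitted relative to DMSO baseline.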
# [19] = read-out: Matrix Metallopeptidase 1 (MMP1), MMP1 (gene 4312); assay: BSK_MyoF_MMP1: BioMAP Diversity Plus: MyoF Assay for Matrix Metallopeptidase 1 (MMP1) Biomarker Activity (AID 2284268); conditions: primary human lung fibroblasts
# Method in brief: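 Human lung fibroblasts (MyoF system) exposed to chemical for 24 h in 96-well format; MMP1 biomarker quantified by ELISA, with activity fitted in the positive direction relative to DMSO baseline.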
# [20] = read-out: TIMP metallopeptidase inhibitor 1 (TIMP1), TIMP1 (gene 7076); assay: BSK_MyoF_TIMP1: BioMAP Diversity Plus: MyoF Assay for TIMP metallopeptidase inhibitor 1 (TIMP1) Biomarker Activity (AID 2284269); conditions: primary human lung fibroblasts
# Method in brief: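 Primary human lung fibroblasts, MyoF multiplex system; chemical exposure 24 h; TIMP-1 by ELISA; positive fitting direction vs DMSO control.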
smiles,measurement,setting,value
CO/C=C(/C(=O)OC)c1ccccc1Oc1cc(Oc2ccccc2C#N)ncn1,AC50,[1],4.67 µM (active)
same,AC50,[2],2.23 µM (active)
same,outcome,[3],inactive
same,AC50,[4],3.73 µM (active)
same,outcome,[5],inactive
same,outcome,[6],inactive
CC(C)(C)c1ccc(CSc2cnn(C(C)(C)C)c(=O)c2Cl)cc1,AC50,[1],0.0982 µM (active)
same,AC50,[2],0.00299 µM (active)
same,AC50,[3],9.49 µM (active)
same,AC50,[7],11.5 µM (active)
same,AC50,[4],0.000347 µM (active)
same,outcome,[5],inactive
same,AC50,[6],3.31 µM (active)
COP(=S)(OC)Oc1nc(Cl)c(Cl)cc1Cl,AC50,[1],15 µM (active)
same,AC50,[2],24.1 µM (active)
same,outcome,[3],inactive
same,outcome,[7],inactive
same,AC50,[4],25.7 µM (active)
same,outcome,[5],inactive
same,outcome,[6],inactive
COP(N)(=O)SC (stereo not drawn),outcome,[1],inactive
same,outcome,[2],inactive
same,outcome,[3],inactive
same,outcome,[7],inactive
same,outcome,[4],inactive
same,outcome,[5],inactive
same,outcome,[6],inactive
CCCCOC(=O)c1ccccc1C(=O)OCCCC,outcome,[1],inactive
same,outcome,[2],inactive
same,outcome,[3],inactive
same,AC50,[4],81.3 µM (active)
same,outcome,[5],inactive
same,outcome,[6],inactive
C=CCC1=C(C)[C@@H](OC(=O)[C@@H]2[C@@H](C=C(C)C)C2(C)C)CC1=O,outcome,[2],inactive
same,outcome,[3],inactive
same,AC50,[7],7.56 µM (active)
same,AC50,[4],26.6 µM (active)
N#Cc1nn(-c2c(Cl)cc(C(F)(F)F)cc2Cl)c(N)c1S(=O)C(F)(F)F (stereo not drawn),outcome,[1],inactive
same,outcome,[2],inactive
same,outcome,[3],inactive
same,outcome,[7],inactive
same,AC50,[4],15 µM (active)
same,outcome,[5],inactive
same,AC50,[6],18.8 µM (active)
COc1cnc(OC)n2nc(NS(=O)(=O)c3c(OCC(F)F)cccc3C(F)(F)F)nc12,outcome,[8],inactive
same,outcome,[9],inactive
same,outcome,[10],inactive
same,outcome,[11],inactive
same,outcome,[12],inactive
same,outcome,[13],inactive
same,AC50,[14],0.024 µM (active)
same,outcome,[15],inactive
same,outcome,[16],inactive
same,outcome,[17],inactive
same,outcome,[18],inactive
same,outcome,[19],inactive
same,outcome,[20],inactive
CNC(=O)ON=CC(C)(C)SC,outcome,[2],inactive
same,outcome,[3],inactive
same,outcome,[7],inactive
same,outcome,[5],inactive
same,outcome,[6],inactive
CCOC(=O)CC(SP(=S)(OC)OC)C(=O)OCC (stereo not drawn),AC50,[1],23.9 µM (active)
same,AC50,[3],84.5 µM (active)
same,outcome,[3],inactive
same,AC50,[7],72.8 µM (active)
same,outcome,[7],inactive
same,AC50,[4],50 µM (active)
same,outcome,[5],inactive
same,outcome,[6],inactive
CCCCC(CC)COC(=O)c1ccccc1C(=O)OCC(CC)CCCC (stereo not drawn),AC50,[3],16.6 µM (active) and 11.1 µM (active)
same,AC50,[7],9.22 µM (active)
same,AC50,[4],7.31 µM (active) and 5.3 µM (active)
same,outcome,[5],inactive
same,outcome,[6],inactive
C=CC1(C)OC(=O)N(c2cc(Cl)cc(Cl)c2)C1=O (stereo not drawn),outcome,[1],inactive
same,outcome,[2],inactive
same,outcome,[3],inactive
same,outcome,[7],inactive
same,outcome,[5],inactive
same,outcome,[6],inactive
CN(C)C(=S)SSC(=S)N(C)C,AC50,[1],0.0469 µM (active)
same,AC50,[2],0.055 µM (active)
same,AC50,[3],87.3 µM (active)
same,AC50,[7],9.92 µM (active)
same,AC50,[4],0.0653 µM (active)
same,AC50,[5],28.1 µM (active)
same,AC50,[6],47.3 µM (active)
COC(=O)N(OC)c1ccccc1COc1ccn(-c2ccc(Cl)cc2)n1,AC50,[1],0.143 µM (active)
same,AC50,[2],0.116 µM (active)
same,AC50,[3],33.5 µM (active)
same,AC50,[7],50 µM (active)
same,AC50,[4],0.0487 µM (active)
same,outcome,[5],inactive
same,AC50,[6],3.18 µM (active)
C=CCC1=C(C)C(OC(=O)C2C(C=C(C)C)C2(C)C)CC1=O (stereo not drawn),outcome,[2],inactive
same,outcome,[3],inactive
same,outcome,[7],inactive
CCOc1cc(Oc2ccc(C(F)(F)F)cc2Cl)ccc1[N+](=O)[O-],AC50,[3],52.1 µM (active)
same,AC50,[7],18.9 µM (active)
same,AC50,[4],15 µM (active)
same,outcome,[5],inactive
same,outcome,[6],inactive
CCCCNC(=O)n1c(NC(=O)OC)nc2ccccc21,AC50,[2],10.3 µM (active)
same,AC50,[3],7.6 µM (active)
same,AC50,[7],10 µM (active)
Cc1ccc(-c2c(Cl)nc(C#N)n2S(=O)(=O)N(C)C)cc1,AC50,[1],50 µM (active)
same,AC50,[2],78 µM (active)
same,AC50,[3],89.9 µM (active)
same,AC50,[7],85.4 µM (active)
same,AC50,[4],50 µM (active)
same,AC50,[5],23.9 µM (active)
same,AC50,[6],33.6 µM (active)
